Screens: PubChem BioAssay, National Center for Advancing Translational Sciences (NCATS)
Compounds with a hit are over-represented: about 19% of the library has one in this group of screens.
IL-1B inflam inh – inflammasome signaling inhibition, IL-1 beta readout | THP-1 LPS/ATP IL-1B secretion, AlphaLISA, 16 h; hits give low values | activity change, % at 57.5 µM | actives 4.7% (n = 360,000) | AID 743279; in the data active = activity change below about -50%; inconclusive = mostly about -30% to -49%
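THP-1 cells pretreated 1 hr with compounds (up to 57.5 uM final), then stimulated with LPS (250 ng/mL final) plus ATP (1.25 mM final); secreted IL-1B measured by AlphaLISA after 16 hr, decreased signal indicating inhibition.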
Giardia killer – Giardia lamblia killing; actives 0.15% (n = 340,000); activity change, % at 7.66 µM, hits read low; Giardia lamblia trophozoite viability; AID 540267; in the data active = activity change below about -80%; inconclusive = between about -30% and that limit;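 also: parasites exposed to compound for two days anaerobically before the ATP read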
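Compounds were tested on trophozoites seeded at 100 cells/well and held 48 hrs at 37 deg C anaerobically. An ATP-based luminescent kit measured the remaining live cells.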
ELG1 repair inh – ELG1-dependent DNA repair inhibition. HEK293T ELG1-luciferase reporter, luminescence, 16 h; DNA damage induced by 5-fluorouridine. Potency, µM (top dose mostly 46.1 µM), for the others: at the highest dose activity change, negative = inhibition, usual class: inhibitors. actives 2.3% (n = 330,000). AID 504467; also: potency is read from the fitted curve at half-maximal effect; nearly all actives have a fitted effect of over 55% in size
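Step one: seed 2,000 cells per well. Step two: pin-transfer compound or DMSO alongside 5-fluorouridine. Step three: incubate 16 hr, 37 °C, 5% CO2. Step four: add ONE-Glo, wait 30 min, read luminescence.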
TDP1 block – blocks human tyrosyl-DNA phosphodiesterase 1; Q9NUW8; recombinant TDP1, AlphaScreen DNA substrate cleavage; Potency, µM (series often up to 130 µM), for the others: at the highest dose activity change, negative = inhibition, actives largely listed as inhibitors; actives 0.28% (n = 350,000); AID 485290; also: potency is read from the fitted curve at half-maximal effect; nearly all actives have a fitted effect of over 40% in size
Target sequence (Q9NUW8 whole entry, looked up): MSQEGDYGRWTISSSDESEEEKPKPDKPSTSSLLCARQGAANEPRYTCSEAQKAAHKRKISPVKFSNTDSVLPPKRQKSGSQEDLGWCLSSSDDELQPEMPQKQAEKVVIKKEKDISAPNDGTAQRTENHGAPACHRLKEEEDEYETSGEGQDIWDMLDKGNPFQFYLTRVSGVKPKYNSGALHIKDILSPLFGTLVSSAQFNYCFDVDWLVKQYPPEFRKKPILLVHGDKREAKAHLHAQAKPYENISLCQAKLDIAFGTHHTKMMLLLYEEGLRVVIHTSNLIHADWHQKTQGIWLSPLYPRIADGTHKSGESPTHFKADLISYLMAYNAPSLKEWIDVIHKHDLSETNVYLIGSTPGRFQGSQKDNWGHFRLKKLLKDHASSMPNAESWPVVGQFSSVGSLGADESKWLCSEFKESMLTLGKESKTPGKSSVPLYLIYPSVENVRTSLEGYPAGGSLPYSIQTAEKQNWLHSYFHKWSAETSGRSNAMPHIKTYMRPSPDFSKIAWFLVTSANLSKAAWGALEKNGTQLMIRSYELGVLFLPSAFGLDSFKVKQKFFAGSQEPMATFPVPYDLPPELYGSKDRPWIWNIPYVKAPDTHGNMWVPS
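Enzyme-compound mixtures sat 15 min at room temperature, followed by a 5 min reaction with 15 nM final substrate and 10 min with AlphaScreen beads. Recombinant human Tdp1 was used at 1 nM final.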
DT40 TDP1 CPT – growth inhibition of DT40 Tdp1-/-;hTDP1 cells with camptothecin (screen for TDP1 inhibitors) | chicken DT40 Tdp1-/-;hTDP1 cells + 20 nM CPT, ATP luminescence, 48 h | Potency, µM (doses to about 46.2 µM), inactives show top-dose activity change, negative = growth inhibition, most hits filed as inhibitors | actives 12% (n = 420,000) | AID 686979; also: potency is read from the fitted curve at half-maximal effect; nearly all actives have a fitted effect of over 55% in size
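Cell growth measured by CellTiter-Glo luminescence after a minimum 48 h, 37 C compound exposure with 20 nM CPT in Tdp1-knockout DT40 cells stably expressing hTDP1, seeded 400/well; qHTS titration format.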
DT40 TDP1 no CPT – qHTS for Inhibitors of human tyrosyl-DNA phosphodiesterase 1 (TDP1): qHTS in cells in absence of CPT; DT40 Tdp1-/- hTDP1 cells, no CPT, ATP luminescence, 48 h; actives 15% (n = 420,000); Potency, µM (titrated, usually from 46.2 µM), without a hit: at the highest dose activity change, negative = growth inhibition, actives largely listed as inhibitors; AID 686978, 2013; also: potency is read from the fitted curve at half-maximal effect; nearly all actives have a fitted effect of over 55% in size
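No-CPT arm: Tdp1-/-;hTDP1 DT40 cells (400/well) plus compounds, incubated ≥48 hr at 37 °C. Readout CellTiter-Glo luminescence.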
Starred values were filed as active, the others as inactive; ? = inconclusive; nt = no result given; [ ] = remark or other dose. Unless noted, calls follow the shape of the dose curve; as a rule, active = well fitted curve in the direction sought with a large enough effect; inconclusive = small, poorly fitted or top-dose-only effect, or another doubt; inactive = no such curve, though single readings can be large; an effect the other way counts as inactive or inconclusive. % is scaled to controls: 0 for no effect and ±100 for the full control effect.

SMILES | IL-1B inflam inh | Giardia killer | ELG1 repair inh | TDP1 block | DT40 TDP1 CPT | DT40 TDP1 no CPT
c1coc(C2Nc3ccccc3C3OCCC23)c1 (stereo not given) | 7.6 | 10.0 | ? | 4.8% | 2.5% | -4.9%
O=S(=O)(c1ccc2c(c1)OCCO2)N1CCN(S(=O)(=O)c2c(F)ccc(O)c2F)CC1 | nt | nt | nt | -0.6% | nt | nt
COc1ccc(C(=O)NCCn2cc(SCC(=O)NCCc3ccc(OC)c(OC)c3)c3ccccc32)cc1 | nt | nt | nt | 7.1% | 18.4µM* | 16.4µM*
CCn1c2ccccc2c2cc(NC(=O)COc3ccccc3)ccc21 | -3.4 | -3.6 | 12.8% | 3.0% | 18.4µM* | 23.1µM*
O=C(O)c1ccc(-n2cccc2/C=C2/SC(=O)N(CC(=O)N3CCCC3)C2=O)cc1 | 10.7 | -4.2 | -7.9% | 50.1µM* | -0.7% | 3.9%
O=S(=O)(c1cnc(Cl)c(Cl)c1)N1CCCc2ccccc21 | -101.2* | 2.7 | ? | 2.7% | 18.4µM* | 16.4µM*
CC(C)C(=O)N1CCN(c2ccccc2NC(=O)c2cc([N+](=O)[O-])ccc2N2CCOCC2)CC1 | -3.9 | -8.2 | ? | 7.7% | ? | 13µM*
COc1ccc(-n2c(=O)[nH]cc(C(=O)Nc3ccc4c(c3)OCCO4)c2=O)cc1OC | -10.0 | -9.0 | 1.6% | 3.3% | -16.4% | -2.9%
CS(=O)(=O)N1N=C(c2cccs2)CC1c1ccco1 (stereo not given) | -3.8 | -3.3 | ? | -6.0% | ? | ?
Cc1ccc(C)c(Nc2nnc(-c3ccc(C)c(S(=O)(=O)N4CCN(C)CC4)c3)c3ccccc23)c1 | nt | nt | nt | nt | ? | 23.1µM*
CC(=O)NC(C)(c1ccccc1)c1nc(-c2cccc3cccnc23)cs1 (stereo not given) | 0.0 | nt | nt | nt | 20.6µM* | 14.6µM*
COc1ccc(C)cc1NC(=O)COC(=O)c1c(C)nn(-c2ccccc2)c1C | -3.5 | 29.9 | ? | 0.7% | 20.6µM* | 11.6µM*
CC(C)COC(=O)N(C)C[C@H]1OCc2cnnn2CCCC(=O)N([C@H](C)CO)C[C@@H]1C | 13.8 | nt | nt | nt | -19.8% | 13.1%
CCOC(=O)c1[nH]c2ccc(OC)cc2c1NC(=O)CN1CCSCC1 | -6.8 | -5.1 | ? | 1.0% | -4.9% | -27.1%
COc1ccc(/C=N/NC(=O)c2cc(-c3ccc4c(c3)OCO4)n[nH]2)cc1OC | ? | 2.3 | 14.6µM* | 6.9% | 18.4µM* | 11.6µM*
COC(=O)c1sc(=S)n(-c2cc(F)ccc2F)c1N | -7.2 | -8.5 | 2.2% | -2.1% | 14.6µM* | ?
CCN(CC)S(=O)(=O)c1ccc2[nH]c(=O)cc(C(=O)Nc3cccc(C(C)=O)c3)c2c1 | 17.4 | -0.9 | ? | 2.5% | 3.8% | ?
COc1ccc(Cn2c(=O)[nH]c3cc(C(=O)N4CCN(c5ccc(OC)cc5)CC4)ccc3c2=O)cc1 | 11.1 | -1.3 | -12.3% | 14.5% | -3.0% | ?
O=C(NC(=S)Nc1ccccc1F)c1ccc(Br)o1 | 21.3 | 16.0 | ? | 2.6% | -11.6% | -27.3%
O=[N+]([O-])c1ccc(Nc2nc(NC3CCCCC3)nc(N3CCCC3)n2)cc1 | -23.7 | -9.2 | ? | 7.9% | 25.9µM* | 23.1µM*
O=C(c1cccs1)c1no[n+]([O-])c1C(=O)c1cccs1 | -97.4* | 34.8 | ? | -11.2% | 1.84µM* | 2.31µM*
O=C(CC1C(=O)NCCN1Cc1cccc(F)c1)NC1CCC1 (stereo not given) | -61.0* | 28.4 | -4.6% | 1.7% | 5.4% | 18.4%
CCC1=Nc2cc(C(=O)NCc3ccccc3Cl)ccc2Sc2ccc(C)cc21 | nt | nt | nt | 2.8% | 5.17µM* | 3.26µM*
COc1ccccc1C(=O)NNC(=O)c1ccccc1Br | 33.7 | -5.2 | ? | nt | -6.8% | 8.3%
CC[C@H](C)[C@H](NC(=O)CNC(=O)[C@H](CCCNC(=N)N)NC(=O)[C@H](CO)NC(=O)[C@H](C)NC(=O)[C@H](Cc1ccc(O)cc1)NC(=O)[C@H](Cc1c[nH]c2ccccc12)NC(=O)[C@H](C)NC(=O)[C@@H]1CCCN1C(=O)[C@H](CC(N)=O)NC(=O)[C@@H](NC(=O)[C@H](CC(=O)O)NC(=O)[C@@H]1CCCN1C(=O)[C@@H](N)[C@@H](C)O)[C@@H](C)CC)C(=O)N[C@@H](CCCNC(=N)N)C(=O)N1CCC[C@H]1C(=O)N[C@H](C(=O)NCC(=O)N[C@@H](CCCNC(=N)N)C(=O)N[C@@H](Cc1ccccc1)C(N)=O)C(C)C | nt | nt | nt | 10.8% | nt | nt
SMILES | IL-1B inflam inh | Giardia killer | ELG1 repair inh | TDP1 block | DT40 TDP1 CPT | DT40 TDP1 no CPT
Cc1occc1-c1nnc(SCC(=O)N2CCCCC2)o1 | 23.5 | -5.4 | ? | 2.7% | -16.6% | 0.3%
COc1ccccc1NC1=C(NC(C)=O)C(=O)c2ccccc2C1=O | 13.8 | 4.2 | -13.6% | 6.1% | 18.4µM* | ?
COC(=O)c1ccc2c(=O)[nH]c(COC(=O)c3[nH]c(C)c(C(C)=O)c3C)nc2c1 | 32.1 | 7.8 | 5.8µM* | -3.0% | ? | 16.4µM*
O=C1c2c(-c3ccc(Br)cc3)noc2CCN1Cc1cn(-c2ccccc2)nn1 | 0.0 | nt | nt | nt | 20.6µM* | ?
CSc1ncccc1C(=O)N1CCCC(C(=O)c2ccc3ccccc3c2)C1 (stereo not given) | -56.2* | -5.7 | ? | 1.2% | ? | 20.6µM*
COc1ccccc1-c1nc2cc(C(=O)NC[C@H]3CCc4ccccc4O3)cc(NC(C)=O)c2n1C | nt | nt | nt | nt | -5.9% | -19.1%
COc1ccc(-c2cc(=O)oc3cc(OCC(=O)Nc4ccccn4)ccc23)cc1 | -4.0 | -22.4 | ? | -0.4% | 16.4µM* | ?
CN(C(=O)COC(=O)c1cn(-c2ccccc2)nc1-c1ccccc1)C1CCS(=O)(=O)C1 (stereo not given) | 0.5 | 12.1 | -12.4% | -2.6% | -17.1% | -3.6%
COc1ccccc1NC(=S)NNC(=O)c1ccccc1Br | 77.4 | 1.4 | ? | 9.3% | 16.4µM* | 13µM*
CCCc1cc(=O)[nH]c(SCc2nc(-c3ccc(C)cc3)no2)n1 | nt | nt | nt | -2.7% | -17.5% | -17.5%
CN(Cc1ccccc1)C(=O)c1ccc2nc([C@@H]3O[C@H](CO)[C@H](O)[C@H](O)[C@H]3O)[nH]c2c1 | 28.2 | nt | nt | nt | -8.2% | -3.8%
C[C@H](O)[C@@H]1CN2CCc3c([nH]c4ccc(-c5ccc6c(c5)OCO6)cc34)[C@@H]2C[C@@H]1N(C)C(=O)Nc1cc(Cl)cc(Cl)c1 | -15.7 | nt | nt | nt | 4.11µM* | 3.26µM*
CCOc1ccccc1CNC(=O)C1=C(C)C(=O)OC12CCN(C(C)=O)CC2 | nt | nt | nt | 2.5% | 4.3% | -9.8%
COc1ccc(-c2c(C)nn(-c3ccccc3)c2N)cc1 | 12.3 | -8.2 | ? | 1.8% | -27.9% | -18.4%
Cc1ccc(S(=O)(=O)N2CCN(C(=O)C3CCN(C(=O)c4ccc(F)cc4)CC3)CC2)c(C)c1 | -7.4 | 13.9 | ? | 1.7% | ? | 10.3µM*
O=C(CCCSc1nc2ccccc2[nH]1)NC1CCCCC1 | 6.8 | 6.4 | -5.8% | 5.3% | ? | 29.1µM*
COc1cc(/C=C2/SC(=Nc3ccc(O)cc3)NC2=O)cc(OC)c1O | 29.1 | -9.5 | 15.7% | -1.2% | 16.4µM* | 11.6µM*
O=C(C[n+]1cccc(I)c1)c1ccc(F)cc1 | nt | nt | nt | nt | -18.8% | -28.2%
CCCC(O)(c1ccc(OC)cc1)C(CN1CCOCC1)c1ccccc1 (stereo not given) | -5.4 | -1.1 | ? | -10.5% | ? | ?
